Assay results as given in PubChem BioAssay (NCI).
The panel holds about 83,000 compounds, 20% with a hit somewhere; the sample as a whole holds those more often.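 Compound tested at a single concentration for 48 hours in 96-well plates; a percent growth value below 10 was scored as active.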 A number with no mark means an inactive call. Activity calls are given as the source filed them.

Experiments:
Assay in all cases: NCI-60 one-dose screen, 48 h (100 = growth as untreated, 0 = no growth, -100 = all killed)
Settings in all cases: 10 µM unless noted
NCI-H23 lung = test system: NCI-H23 lung
NCI-H226 lung = test system: NCI-H226 lung
NCI-H322M lung = test system: NCI-H322M lung
HOP-62 NSCLC = test system: HOP-62 NSCLC
NCI-H460 lung = test system: NCI-H460 lung
NCI-H522 lung = test system: NCI-H522 lung
A549/ATCC NSCLC = test system: A549/ATCC NSCLC
786-0 renal = test system: 786-0 renal
COLO 205 colon = test system: COLO 205 colon
DU-145 prostate = test system: DU-145 prostate
K-562 leukemia = test system: K-562 leukemia
MALME-3M melanoma = test system: MALME-3M melanoma
MDA-MB-231 breast = test system: MDA-MB-231 breast
RXF 393 renal = test system: RXF 393 renal
SF-268 CNS = test system: SF-268 CNS
SF-295 CNS = test system: SF-295 CNS
SF-539 CNS = test system: SF-539 CNS
M14 melanoma = test system: M14 melanoma
UACC-257 melanoma = test system: UACC-257 melanoma
HOP-92 NSCLC = test system: HOP-92 NSCLC

| SMILES | growth (NCI-H23 lung) [%] | growth (NCI-H226 lung) | growth (NCI-H322M lung) | growth (HOP-62 NSCLC) [%] | growth (NCI-H460 lung) | growth (NCI-H522 lung) | growth (A549/ATCC NSCLC) [%] | growth (786-0 renal) | growth (COLO 205 colon) | growth (DU-145 prostate) [%] | growth (K-562 leukemia) | growth (MALME-3M melanoma) [%] | growth (MDA-MB-231 breast) | growth (RXF 393 renal) | growth (SF-268 CNS) | growth (SF-295 CNS) | growth (SF-539 CNS) | growth (M14 melanoma) | growth (UACC-257 melanoma) | growth (HOP-92 NSCLC) |
| --- | --- | --- | --- | --- | --- | --- | --- | --- | --- | --- | --- | --- | --- | --- | --- | --- | --- | --- | --- | --- |
| CC(Cc1ccco1)C(=O)NC(N)=O (stereo not given) | 97.4 | 95.8% | 99.2% | 106 | 107% | 97.4% | 91.9 | 103% | 120% | 109 | 110% | 103 | 110% | 96.7% | 104% | 94.6% | 97.8% | 101% | – | – |
| Cn1cc(-c2csc(-c3c[nH]c4ccc(F)cc34)n2)c2cccnc21 | 50.4 | 59.7% | 74.8% | 43.2 | 11.4% | 12.6% | 46.5 | 66.6% | 35.6% | 61.9 | 19.8% | – | 50.1% | 54.4% | 51.1% | 14.8% | 31% | 13.7% | 63.4% | – |
| COC(=O)CCCCCn1c2ccccc2c2c3c(c4c5ccccc5[nH]c4c21)C(=O)N(O)C3=O | 44.1 | 74.4% | 62.4% | 26 | 33.4% | -60% (active) | – | 76.6% | 36.5% | 80.6 | 23.8% | 96 | 41.8% | 64.9% | 45.6% | 59.6% | 25.3% | 39.5% | – | 79.4% |
| C/C(=N\Nc1cc(C)c2cc(C)ccc2n1)c1ccccn1 | 10.2 | -5.19% (active) | -9.38% (active) | 10.1 | -68.7% (active) | -93.5% (active) | – | -73.3% (active) | -99.9% (active) | 21 | -40.8% (active) | – | -89.1% (active) | -88.2% (active) | -4.43% (active) | – | -92.4% (active) | -82.9% (active) | -73.5% (active) | -11% (active) |
| CN1CCN(c2nc(-c3cccc4ccccc34)nc3sc4c(c23)CCCCCC4)CC1 | 92.2 | 74.4% | 104% | 75.4 | 91.4% | 88.7% | – | 87.7% | 91.7% | 102 | 85.3% | 81.3 | 61.8% | 60.9% | 82% | – | 86% | 93.2% | 94.4% | -0.421% (active) |
| C#Cc1cc2c(N)c(C(=O)c3cc(OC)c(OC)c(OC)c3)[nH]c2cc1OC | 43.1 | 50% | 43.2% | 24.4 | 15.6% | -4.05% (active) | 45.4 | 46.8% | -16.3% (active) | 19 | 13.4% | 25.7 | 49.2% | -5.3% (active) | 49.6% | – | -23.6% (active) | 19.9% | 70.5% | – |
| CCN1CCN(C(=O)[C@@]2(C)CC[C@]3(C)CC[C@]4(C)C(=CC(=O)[C@@H]5[C@@]6(C)CC[C@H](OCCC#N)C(C)(C)[C@@H]6CC[C@]54C)[C@@H]3C2)CC1 | 87.9 | 89.9% | 106% | 100 | 99.9% | 95.4% | 84.1 | 51% | 95.7% | 97 | 31.8% | 65.3 | 97.5% | 85% | 90.4% | 84% | 80.4% | 96% | 88.4% | – |
| Cn1cc(-c2csc(-c3c[nH]c4ccccc34)n2)c2cccnc21 | 30.3 | 60.3% | 56.1% | 45.5 | – | 5.06% (active) | – | 45.7% | 9.57% (active) | 16.5 | 18.9% | – | 48.3% | 12.6% | 45.4% | 6.62% (active) | -1.15% (active) | 23.8% | 64.6% | 49.5% |
| NC1=C(C/C(N)=N\O)C(c2ccccc2Cl)c2c(ccc3ccccc23)O1 (stereo not given) | 86.9 | 89.4% | 96.4% | 78.2 | 87.8% | 55.4% | – | 93.4% | 118% | 106 | 22.8% | 58.5 | 86.9% | 86.4% | 82.2% | 66.7% | 83.6% | 59.8% | 96.1% | – |
| CCC(CC)C(=O)OC(C)COc1ccc(C(C)(C)C)cc1 (stereo not given) | 105 | 100% | 109% | 103 | – | 70.5% | 69.2 | 97.4% | 124% | 106 | 87% | 94.5 | 108% | 113% | 99.1% | 106% | 109% | 96% | 66.7% | – |
| Clc1cc(Cl)cc(Nc2ccc3c(OCCCN4CCOCC4)cccc3n2)c1 | 77 | 26.6% | 45.1% | 57.4 | – | 5.16% (active) | 25.6 | 54% | -53.4% (active) | 41.9 | -33.9% (active) | 71 | -24.6% (active) | 53.5% | 48.4% | 30.6% | 48.1% | 0.379% (active) | 73.2% | 37.3% |
| COc1cc2[nH]c(C(=O)c3cc(OC)c(OC)c(OC)c3)c(N)c2cc1C#CC1CC1 | 50.3 | 50.2% | 52.7% | 42.1 | – | -4.22% (active) | 42.9 | 38.7% | 8.48% (active) | 28.9 | 30.2% | 52.4 | 58.4% | 19.6% | 40.7% | – | -38.7% (active) | 22% | 67.9% | 17.2% |
| COc1cc2nc(Cl)nc(Nc3cccc(C(=O)/C=C/c4ccc(F)cc4)c3)c2cc1OC | 76 | 73.2% | 86.5% | 85.9 | – | 73.4% | – | 57.7% | 89.5% | 85.7 | 7.78% (active) | 81.2 | 62.4% | 69.4% | 89.6% | 74.1% | 25.8% | 62% | 102% | 75.3% |
| NS(=O)(=O)c1ccc(CCNC(=O)/C=C/c2ccc(Cl)cc2)cc1 | 107 | 107% | 107% | 97.5 | – | 89.8% | 95.9 | 102% | 110% | 99.5 | 90.4% | 90.4 | 98.4% | 122% | 95.6% | – | 101% | 99.2% | 104% | 100% |
| Cc1cccc(C)c1NC(=O)CSC(=S)N1CCCCC1 | 88.7 | 109% | 82.7% | 107 | – | 92% | 101 | 92.6% | 109% | 108 | 87.5% | 88.4 | 119% | 111% | 96% | 101% | 99.5% | 102% | 102% | 107% |
| C=CC(=O)N[C@H](Cc1ccc(-c2cc(Cl)cc(Cl)c2)cc1)[C@H](O)[C@@H](O)C(=O)O | 93.6 | – | 100% | 87.3 | 94.9% | 59.1% | 72 | 92.2% | 91.9% | 102 | 85% | 90.1 | 98.9% | 101% | 102% | 82.8% | 99.6% | 86.3% | 74.4% | 84.4% |
